Key:
[1] = biological target: Fibroblast growth factor receptor 4 (Homo sapiens) (UniProt P22455); details: at 1 µM;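 further: reported figure is the averaged percent inhibition of FGFR4, from the GSK PKIS kinase screening panel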
[2] = biological target: Tyrosine-protein kinase Fgr (Homo sapiens) (UniProt P09769); details: at 0.1 µM
[3] = biological target: Tyrosine-protein kinase Fgr (Homo sapiens) (UniProt P09769); details: at 1 µM
[4] = biological target: Vascular endothelial growth factor receptor 1 (Homo sapiens) (UniProt P17948); details: at 0.1 µM
Sequence of Vascular endothelial growth factor receptor 1 (Homo sapiens) (P17948 whole entry): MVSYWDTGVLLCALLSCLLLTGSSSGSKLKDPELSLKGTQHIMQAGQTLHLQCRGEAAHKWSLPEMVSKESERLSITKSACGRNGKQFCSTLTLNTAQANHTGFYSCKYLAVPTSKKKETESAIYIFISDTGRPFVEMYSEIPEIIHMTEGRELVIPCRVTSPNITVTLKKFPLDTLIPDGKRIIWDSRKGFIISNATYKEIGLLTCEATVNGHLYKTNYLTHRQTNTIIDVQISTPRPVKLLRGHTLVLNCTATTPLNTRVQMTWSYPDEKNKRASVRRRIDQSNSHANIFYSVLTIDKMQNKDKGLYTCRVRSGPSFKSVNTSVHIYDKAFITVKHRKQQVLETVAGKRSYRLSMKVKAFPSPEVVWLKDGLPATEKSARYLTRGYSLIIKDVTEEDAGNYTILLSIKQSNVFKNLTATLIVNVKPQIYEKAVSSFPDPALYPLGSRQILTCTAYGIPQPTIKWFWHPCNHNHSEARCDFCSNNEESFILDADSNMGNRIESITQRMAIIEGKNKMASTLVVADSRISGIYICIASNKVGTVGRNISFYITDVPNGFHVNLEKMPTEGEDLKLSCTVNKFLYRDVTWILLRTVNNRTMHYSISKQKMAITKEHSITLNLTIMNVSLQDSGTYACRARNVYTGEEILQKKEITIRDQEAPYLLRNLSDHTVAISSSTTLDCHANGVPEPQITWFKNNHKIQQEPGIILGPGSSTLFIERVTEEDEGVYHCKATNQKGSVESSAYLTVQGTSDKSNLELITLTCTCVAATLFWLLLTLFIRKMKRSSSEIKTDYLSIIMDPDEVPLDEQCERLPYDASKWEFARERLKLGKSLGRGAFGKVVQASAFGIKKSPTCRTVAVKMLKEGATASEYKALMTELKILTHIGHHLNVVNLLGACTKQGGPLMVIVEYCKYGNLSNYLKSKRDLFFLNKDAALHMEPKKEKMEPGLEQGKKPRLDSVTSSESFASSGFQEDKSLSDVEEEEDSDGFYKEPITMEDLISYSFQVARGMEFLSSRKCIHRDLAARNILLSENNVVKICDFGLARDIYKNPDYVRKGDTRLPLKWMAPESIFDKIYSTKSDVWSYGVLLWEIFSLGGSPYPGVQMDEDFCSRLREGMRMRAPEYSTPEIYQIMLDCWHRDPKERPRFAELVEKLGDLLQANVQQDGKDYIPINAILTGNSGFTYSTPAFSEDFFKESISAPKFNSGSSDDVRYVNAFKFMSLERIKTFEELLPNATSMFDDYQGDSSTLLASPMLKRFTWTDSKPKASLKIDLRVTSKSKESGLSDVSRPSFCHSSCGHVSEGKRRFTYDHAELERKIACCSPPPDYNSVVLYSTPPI

[5] = biological target: Vascular endothelial growth factor receptor 1 (Homo sapiens) (UniProt P17948); details: at 1 µM
[6] = biological target: Receptor-type tyrosine-protein kinase FLT3 (Homo sapiens) (UniProt P36888); details: at 0.1 µM
[7] = biological target: Receptor-type tyrosine-protein kinase FLT3 (Homo sapiens) (UniProt P36888); details: at 1 µM
[8] = system: T1, Receptor-type tyrosine-protein kinase FLT3 (Homo sapiens), P36888 [D835Y]; details: at 0.1 µM
T1 sequence (whole entry): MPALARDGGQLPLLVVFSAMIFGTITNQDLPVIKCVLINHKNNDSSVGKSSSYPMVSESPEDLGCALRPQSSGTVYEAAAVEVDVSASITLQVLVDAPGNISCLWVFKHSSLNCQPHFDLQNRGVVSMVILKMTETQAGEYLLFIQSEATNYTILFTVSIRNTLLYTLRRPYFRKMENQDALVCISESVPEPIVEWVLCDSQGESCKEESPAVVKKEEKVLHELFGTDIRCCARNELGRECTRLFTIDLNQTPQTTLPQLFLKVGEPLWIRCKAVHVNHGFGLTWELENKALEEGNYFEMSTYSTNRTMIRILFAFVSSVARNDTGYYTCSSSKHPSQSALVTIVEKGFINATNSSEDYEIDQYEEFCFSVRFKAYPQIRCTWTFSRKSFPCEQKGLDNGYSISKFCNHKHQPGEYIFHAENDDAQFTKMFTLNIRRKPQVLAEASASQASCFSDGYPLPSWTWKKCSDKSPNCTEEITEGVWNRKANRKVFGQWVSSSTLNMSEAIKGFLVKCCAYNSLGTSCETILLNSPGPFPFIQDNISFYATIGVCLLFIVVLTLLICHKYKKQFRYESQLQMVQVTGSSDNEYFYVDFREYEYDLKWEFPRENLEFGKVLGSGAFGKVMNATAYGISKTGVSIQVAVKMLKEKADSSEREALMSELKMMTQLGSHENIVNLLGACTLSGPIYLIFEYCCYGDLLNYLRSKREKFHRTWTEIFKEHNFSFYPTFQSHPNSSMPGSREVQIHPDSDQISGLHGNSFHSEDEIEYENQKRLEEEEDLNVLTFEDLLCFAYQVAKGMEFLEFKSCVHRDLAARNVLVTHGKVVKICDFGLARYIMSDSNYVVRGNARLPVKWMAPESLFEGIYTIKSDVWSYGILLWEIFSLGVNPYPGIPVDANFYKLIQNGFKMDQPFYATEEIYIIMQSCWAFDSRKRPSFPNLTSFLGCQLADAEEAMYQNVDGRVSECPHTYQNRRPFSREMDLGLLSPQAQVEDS

[9] = biological target: Non-receptor tyrosine-protein kinase TYK2 (Homo sapiens) (UniProt P29597); details: at 1 µM;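 further: values are mean percent inhibition of TYK2 kinase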
Sequence of Non-receptor tyrosine-protein kinase TYK2 (Homo sapiens) (P29597 whole entry): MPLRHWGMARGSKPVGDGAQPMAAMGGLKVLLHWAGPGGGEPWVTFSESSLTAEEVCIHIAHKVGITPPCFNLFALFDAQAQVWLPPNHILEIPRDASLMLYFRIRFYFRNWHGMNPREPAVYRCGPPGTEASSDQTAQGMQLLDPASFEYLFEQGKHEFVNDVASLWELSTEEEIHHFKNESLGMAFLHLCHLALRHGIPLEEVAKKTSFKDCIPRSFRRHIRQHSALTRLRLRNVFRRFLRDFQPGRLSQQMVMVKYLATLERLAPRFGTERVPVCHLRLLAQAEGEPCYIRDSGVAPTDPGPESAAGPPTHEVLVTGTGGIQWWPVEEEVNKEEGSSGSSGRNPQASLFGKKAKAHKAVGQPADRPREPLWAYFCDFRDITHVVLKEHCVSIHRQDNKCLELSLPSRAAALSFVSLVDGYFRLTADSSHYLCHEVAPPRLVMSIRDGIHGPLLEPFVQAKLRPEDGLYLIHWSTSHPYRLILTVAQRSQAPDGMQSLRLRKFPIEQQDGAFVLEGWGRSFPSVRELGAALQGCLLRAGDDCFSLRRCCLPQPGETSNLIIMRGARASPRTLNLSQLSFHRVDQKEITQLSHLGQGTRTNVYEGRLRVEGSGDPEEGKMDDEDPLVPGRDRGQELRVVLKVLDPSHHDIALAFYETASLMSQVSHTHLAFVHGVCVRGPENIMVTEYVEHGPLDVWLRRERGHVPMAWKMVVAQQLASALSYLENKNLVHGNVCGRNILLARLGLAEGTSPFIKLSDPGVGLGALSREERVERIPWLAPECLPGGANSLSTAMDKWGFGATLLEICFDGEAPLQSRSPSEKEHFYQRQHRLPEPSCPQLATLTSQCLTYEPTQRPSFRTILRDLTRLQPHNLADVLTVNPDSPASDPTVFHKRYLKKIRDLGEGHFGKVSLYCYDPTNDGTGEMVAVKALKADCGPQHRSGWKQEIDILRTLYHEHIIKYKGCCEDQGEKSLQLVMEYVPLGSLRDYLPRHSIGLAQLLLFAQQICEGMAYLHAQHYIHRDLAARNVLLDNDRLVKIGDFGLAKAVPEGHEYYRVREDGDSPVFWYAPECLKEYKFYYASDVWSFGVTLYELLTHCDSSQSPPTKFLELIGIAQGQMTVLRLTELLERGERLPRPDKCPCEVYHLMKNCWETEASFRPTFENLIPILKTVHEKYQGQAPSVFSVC

[10] = biological target: T2, Tyrosine-protein kinase receptor TYRO3 (Homo sapiens) (UniProt Q06418); details: at 0.1 µM;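 further: reported percentages are averaged inhibition values of TYRO3 kinase activity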
T2 sequence (whole entry): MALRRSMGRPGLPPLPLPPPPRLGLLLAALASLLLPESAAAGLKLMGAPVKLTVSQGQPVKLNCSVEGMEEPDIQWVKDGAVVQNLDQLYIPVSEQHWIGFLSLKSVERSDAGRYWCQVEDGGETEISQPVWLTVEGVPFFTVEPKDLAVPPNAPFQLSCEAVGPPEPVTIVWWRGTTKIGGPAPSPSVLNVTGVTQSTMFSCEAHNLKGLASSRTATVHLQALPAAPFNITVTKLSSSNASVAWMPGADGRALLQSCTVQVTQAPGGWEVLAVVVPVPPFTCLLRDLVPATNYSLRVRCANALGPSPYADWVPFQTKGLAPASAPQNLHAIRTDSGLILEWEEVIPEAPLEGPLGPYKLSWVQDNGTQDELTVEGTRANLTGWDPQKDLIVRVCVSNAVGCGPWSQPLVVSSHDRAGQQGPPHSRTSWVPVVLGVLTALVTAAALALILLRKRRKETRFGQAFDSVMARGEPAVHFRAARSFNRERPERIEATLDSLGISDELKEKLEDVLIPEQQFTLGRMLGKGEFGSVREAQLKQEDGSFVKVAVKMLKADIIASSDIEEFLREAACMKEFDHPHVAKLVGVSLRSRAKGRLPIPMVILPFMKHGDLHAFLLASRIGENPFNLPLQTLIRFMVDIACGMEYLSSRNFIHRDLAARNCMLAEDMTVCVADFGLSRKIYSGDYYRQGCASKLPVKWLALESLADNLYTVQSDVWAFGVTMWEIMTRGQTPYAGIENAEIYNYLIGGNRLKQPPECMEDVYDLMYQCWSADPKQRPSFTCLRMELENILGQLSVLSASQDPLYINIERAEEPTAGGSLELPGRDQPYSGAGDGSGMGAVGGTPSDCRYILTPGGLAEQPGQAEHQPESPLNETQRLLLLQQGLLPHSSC

Sequence of Tyrosine-protein kinase Fgr (Homo sapiens) (P09769 2-529 limits assumed): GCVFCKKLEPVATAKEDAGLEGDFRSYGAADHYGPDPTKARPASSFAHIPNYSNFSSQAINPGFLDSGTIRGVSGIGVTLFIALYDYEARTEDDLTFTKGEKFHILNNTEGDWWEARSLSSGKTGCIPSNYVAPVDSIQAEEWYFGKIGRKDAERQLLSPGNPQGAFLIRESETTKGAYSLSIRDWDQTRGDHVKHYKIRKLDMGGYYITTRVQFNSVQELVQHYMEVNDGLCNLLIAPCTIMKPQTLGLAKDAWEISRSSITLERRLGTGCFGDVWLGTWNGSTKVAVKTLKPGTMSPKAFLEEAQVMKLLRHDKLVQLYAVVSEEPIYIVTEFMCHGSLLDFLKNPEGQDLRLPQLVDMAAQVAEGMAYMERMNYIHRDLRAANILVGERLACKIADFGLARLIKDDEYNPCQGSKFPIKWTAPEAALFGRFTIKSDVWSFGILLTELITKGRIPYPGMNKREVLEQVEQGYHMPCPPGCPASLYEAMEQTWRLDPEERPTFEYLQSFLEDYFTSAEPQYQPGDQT
Sequence of Fibroblast growth factor receptor 4 (Homo sapiens) (P22455 22-802 limits assumed): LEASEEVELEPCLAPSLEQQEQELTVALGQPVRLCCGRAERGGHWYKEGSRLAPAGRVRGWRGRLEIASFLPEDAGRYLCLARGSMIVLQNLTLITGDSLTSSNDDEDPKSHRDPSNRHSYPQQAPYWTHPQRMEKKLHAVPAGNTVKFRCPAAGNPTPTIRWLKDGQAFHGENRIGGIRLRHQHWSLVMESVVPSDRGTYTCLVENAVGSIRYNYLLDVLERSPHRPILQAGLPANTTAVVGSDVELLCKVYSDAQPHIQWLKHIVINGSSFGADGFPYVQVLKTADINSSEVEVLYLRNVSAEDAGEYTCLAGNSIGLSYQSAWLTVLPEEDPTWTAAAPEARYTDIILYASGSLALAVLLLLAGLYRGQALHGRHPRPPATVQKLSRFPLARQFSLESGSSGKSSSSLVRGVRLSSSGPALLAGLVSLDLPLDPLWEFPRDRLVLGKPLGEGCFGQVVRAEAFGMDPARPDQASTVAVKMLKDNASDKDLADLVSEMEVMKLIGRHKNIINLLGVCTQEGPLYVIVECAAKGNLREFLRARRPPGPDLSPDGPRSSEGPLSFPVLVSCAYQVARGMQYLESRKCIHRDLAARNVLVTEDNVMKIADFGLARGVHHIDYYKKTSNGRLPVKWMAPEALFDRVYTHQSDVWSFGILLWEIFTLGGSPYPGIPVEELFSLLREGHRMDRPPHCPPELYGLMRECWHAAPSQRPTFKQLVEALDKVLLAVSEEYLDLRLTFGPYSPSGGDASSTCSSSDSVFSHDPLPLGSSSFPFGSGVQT

| Structure (SMILES) | inhibition [1] | inhibition [2] | inhibition [3] | inhibition [4] | inhibition [5] | inhibition [6] | inhibition [7] | inhibition [8] | inhibition [9] | inhibition [10] |
| --- | --- | --- | --- | --- | --- | --- | --- | --- | --- | --- |
| CS(=O)(=O)Nc1ccc(-c2cc(-c3ccccc3)cc(C(N)=O)c2N)cc1 | 1.17% | -1.31% | 1.01% | 1.22% | 1.42% | 6% | 4.94% | -2.16% | -2.96% | 0.01% |
| CN1CCC(n2cnc(-c3ccc(F)cc3)c2-c2ccnc(NCCO)n2)CC1 | 0.38% | 5.33% | 2.78% | 1.32% | 3.27% | 1.5% | 5.56% | -2.58% | -4.71% | 3.69% |
| CCOc1ccc2c(-c3ccnc(Nc4cc(OC)cc(C(F)(F)F)c4)n3)cnn2n1 | 3.56% | 1.32% | 9.11% | 1.04% | 5.65% | 2.11% | 15.1% | 2.53% | 1.53% | 1.46% |
| Cc1c2ccc(N(C)c3ccnc(Nc4cccc(S(N)(=O)=O)c4)n3)cc2nn1C | 26.4% | 26% | 64.7% | 52.8% | 94% | 2.48% | 15% | -0.8% | -3.19% | 3.74% |
| COc1ccc(Nc2ncc(-c3ccccc3)o2)cc1OC | 1.3% | 3.96% | 31.4% | 6.85% | 23.6% | 76.6% | 89.4% | 15.2% | 5.03% | 0.14% |
| O=C(Nc1n[nH]c2nnc(-c3cccnc3)cc12)C1CC1 | -0.33% | 2.57% | 2.95% | 0.7% | 0.07% | -0.64% | 1.54% | 0.49% | 2.04% | -0.64% |
| Cc1ccc(-c2cc3c(NC(=O)C4CC4)ncnc3o2)cc1 | 1.04% | 2.06% | 13.3% | 2.75% | 3.26% | 2.89% | 3.69% | 0.76% | -1.62% | 9.35% |
| CNC(=O)c1cncc(/C=C/c2ccccc2C)c1 | -0.62% | 5.41% | 9.23% | 1.31% | 0.49% | 1.85% | 1.3% | -2.2% | -3.23% | 3.13% |
| CCS(=O)(=O)c1ccc(OC)c(Nc2ncc(-c3cccc(C(C)=O)c3)o2)c1 | 3.95% | 13.2% | 44.4% | 3.88% | 17.2% | 19.1% | 69.8% | 55.7% | -1.19% | 5.67% |
| CS(=O)(=O)CCNCc1ccoc1-c1ccc2ncnc(Nc3ccc(OCc4ccccc4)cc3)c2c1 | 1.85% | 2.61% | 12.6% | 2.35% | -0.36% | 1.82% | 6.53% | -4.02% | 0.15% | 0.96% |
| NC(=O)c1ccc2c(-c3ccnc(NCCCO)n3)c(-c3ccc(F)cc3)nn2c1 | 1.22% | 3.07% | 12.1% | 3.74% | 3.53% | 4.12% | 5.06% | 2.33% | -5.12% | 3.03% |
| CNC(=O)c1sc(-n2cnc3cc(OC)c(OC)cc32)cc1OCc1ccccc1C(F)(F)F | 1.34% | 4.08% | 10.1% | 1.22% | 0.98% | 2.13% | 3.19% | -3.62% | -3.45% | 1.67% |
| COc1cccc(-n2ncc3c(N/N=C/c4ccc(C(=O)NCCN(C)C)cc4)ncnc32)c1 | 4.18% | 47.4% | 82.1% | 8.45% | 37.3% | 14% | 54.9% | 30.8% | 5.84% | 16.6% |
| NS(=O)(=O)c1ccc(N/N=C2\C(=O)Nc3cccc(CCc4ccncc4)c32)cc1 | 1.66% | 4.48% | 10.8% | 5.3% | 12% | 64.3% | 79.3% | 50.7% | -1.59% | 0.03% |
| FC(F)(F)CNc1nccc(-c2cnn3ncccc23)n1 | -0.36% | 2.09% | 3.01% | -0.04% | 0.56% | 0.41% | -1.47% | -2.63% | -2.6% | 0.93% |
| COC(=O)Nc1nc2ccc(Oc3ccc(NC(=O)Nc4cc(C(F)(F)F)ccc4F)cc3)cc2s1 | 3.25% | 1.85% | 9.94% | 36% | 78.1% | 11.2% | 47.1% | -0.17% | 1.02% | 6.26% |
